D2 PAM-1: potentiates the human D2 dopamine receptor allosterically | DiscoveRx D2 beta-arrestin cells, luminescence, 90 min; 100% = 57 uM dopamine signal | P14416 | AID 624464 | potentiation, % (test concentration not listed) | 0.23% of 360,000 active; in the data active = potentiation above about 50%
Target sequence (P14416 whole entry, looked up): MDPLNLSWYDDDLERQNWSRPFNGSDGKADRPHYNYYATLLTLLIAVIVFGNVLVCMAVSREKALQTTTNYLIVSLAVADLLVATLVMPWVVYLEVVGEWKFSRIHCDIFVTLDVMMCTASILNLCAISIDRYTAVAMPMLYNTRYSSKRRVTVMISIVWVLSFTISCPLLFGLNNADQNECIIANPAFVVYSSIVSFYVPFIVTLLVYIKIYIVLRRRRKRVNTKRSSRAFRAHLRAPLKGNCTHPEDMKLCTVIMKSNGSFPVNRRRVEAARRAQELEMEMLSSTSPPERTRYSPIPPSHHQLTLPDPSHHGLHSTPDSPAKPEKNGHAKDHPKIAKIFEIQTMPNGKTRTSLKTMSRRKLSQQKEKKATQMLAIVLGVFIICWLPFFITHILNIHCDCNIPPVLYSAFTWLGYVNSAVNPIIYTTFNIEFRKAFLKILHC
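D2 cells co-treated with compound plus 50 nM dopamine (EC20) for 90 min at 37 deg C to detect potentiation. Beta-arrestin recruitment was read as enzyme-fragment luminescence after 1 h at ambient temperature. Full response was set by 57 uM dopamine.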
D2 ag-1: agonists of human D2 dopamine receptor (beta-arrestin). DiscoveRx PathHunter D2 beta-arrestin, luminescence, 90 min; 100% = 57 uM dopamine signal. activation, % (test concentration not listed). 0.084% of 360,000 active; in the data active = activation above about 40%
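DiscoveRx PathHunter D2 beta-arrestin cells (2,100/well) attached overnight, then compound-stimulated 90 min at 37 C in HBSS/10 mM HEPES/0.1% Tween-20 buffer; beta-galactosidase complementation read by luminescence after 1 h at ambient temperature. Dopamine 57 uM final (EC100) as control.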
D2 antag: antagonists of human D2 dopamine receptor. P14416. HEK293 TREx D2 cells, calcium flux, dopamine EC80. inhibition, % at 10 µM. 2% of 340,000 active; in the data active = inhibition above about 30%; inactive = below that, where a call was filed; note: 0% is about no effect
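Measurement of antagonist activity uses fluorescent calcium dye in inducible HEK293 T-REx D2 cells: 10 s baseline, compound addition with 180 s read, EC80 dopamine addition with a further 180 s read.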
D2 ag-2: agonists of human D2 dopamine receptor; P14416; HEK293 T-REx D2 cells, calcium flux agonist mode; activation, % at 2 µM; 0.53% of 340,000 active; AID 485358;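 active = activation over 3 SD above normal in the single-dose calcium agonist read, cut at about 30% in these data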; note: 0% is about no effect
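Agonism is scored from calcium flux in a force-coupled, inducible HEK293 cell line expressing D2, read kinetically for 180 s after compound addition against dopamine controls.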
D2 PAM-2: positively modulates the human D2 dopamine receptor allosterically; P14416; HEK293 T-REx D2, calcium flux, EC20 dopamine potentiation; potentiation, % at 10 µM; 0.34% of 340,000 active; AID 485347;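 active = potentiation over 3 SD above the plate norm, cut at about 30% in these data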; note: 0% is about no effect
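Primary screen. Calcium kinetics in induced HEK293 T-REx D2 cells: compound pre-addition 180 s, EC20 dopamine, 180 s more.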
* hit, by the source's call; ? = inconclusive; . = no result shown; ! = a repeat was not active. Sampled rows, rich in hits. Any-hit rate of the full collection: about 2.4%.

SMILES | D2 PAM-1 | D2 ag-1 | D2 antag | D2 ag-2 | D2 PAM-2
CCNc1nc(NCC)nc(N/N=C/c2ccc(N(C)C)cc2)n1 | -9 | -1 | -22 | 0 | -2
O=C(NCCN1CCN(c2ccccc2)CC1)C1(S(=O)(=O)c2ccc(Cl)cc2)CC1 | 12 | 14 | 3 | -1 | 4
COc1cc(C(=O)NCC(c2cccs2)N(C)C)cc(Cl)c1OC(C)C (centres undefined) | -30 | -4 | 34* | 1 | -15
CCOc1ccc(S(=O)(=O)N2CCN(C(=O)c3cccn3C)CC2)cc1 | -13 | 8 | -5 | -1 | 31*
CCOc1ccccc1CN1CCNC(=O)C1CC(=O)NC1CCCCCC1 (centres undefined) | -15 | -4 | -14 | 0 | -5
CCOC(=O)C(=CNc1cc(C)nn1-c1ccc(C)cc1)C(=O)OCC | 65* | -1 | 14 | -1 | 8
CCCCCC[N+](C)(C)CC/C=C1/c2ccccc2Sc2ccc(Cl)cc21 | -9 | 3 | 75* | -2 | -26
O=S(=O)(c1ccc(SCCOc2cccc(Br)c2)nc1)N1CCCC1 | -29 | -2 | 42* | 0 | -3
Oc1ccc(NC(=S)Nc2ccc(O)cc2)cc1 | -2 | 12 | 17 | -1 | 31*
Cn1c(CN2CCCCC2)nc2cc(NC(=O)c3ccccc3)ccc21 | -3 | ? | 36* | 34* | -21
Cc1cc(-c2nnc(SCC(=O)Nc3ccccc3C(F)(F)F)n2N)n[nH]1 | -10 | 3 | . | . | .
CCCn1c(CCc2ccccc2)nnc1SCC(=O)N1CCCC1 | -12 | -2 | -3 | 1 | 0
Cc1ccc(C(=O)Nc2c(C)cc(-c3ccccc3)oc2=O)cc1 | -8 | -4 | 31* | 0 | -6
Cc1ccccc1Nc1nc(N)nc(COC(=O)CCS(=O)(=O)c2ccccc2)n1 | -4 | 1 | 32* | 2 | -13
COc1cccc(NS(=O)(=O)c2ccc(-c3cc(C)no3)s2)c1 | . | . | . | -1 | 15
NC(=O)c1ccccc1NC(=O)CC12CC3CC(CC(Br)(C3)C1)C2 | -5 | -1 | -5 | 5 | 36*
CCN(c1ccccc1C)S(=O)(=O)c1cc2c3c(c1)CCC(=O)N3CCC2 | -4 | -4 | 21 | -1 | 41*
COc1ccc(-c2noc(C3CCCN(S(=O)(=O)c4cccc(Cl)c4)C3)n2)cc1OC (centres undefined) | -3 | -3 | -1 | 1 | 13
CCC(NC(=O)C1CCC1)c1ccc(C)cc1 (centres undefined) | -8 | -2 | 37* | 1 | -9
O=C(Cn1cc2c(n1)CCCC2)NCc1cccnc1 | -1 | 0 | 3 | -2 | 8
CC(=O)c1sc(NC(=O)c2cc(=O)c3ccccc3o2)nc1C | 68* | 3 | 4 | 0 | 3
Cc1c(NC(=O)c2ccc(Br)o2)c(=O)n(-c2ccccc2)n1C | -2 | -3 | -5 | -1 | 31*
O=C(CCc1ccc(Oc2cc([N+](=O)[O-])cc([N+](=O)[O-])c2)cc1)Nc1cccc(Cl)c1 | 64* | ? | -6 | -1 | -3
COc1ccccc1N1CCN(c2cc(C)nc3nc(-c4ccc(C)cc4)nn23)CC1 | . | . | . | -1 | 6
Cc1ccccc1CN1CCC(n2nccc2NC(=O)c2ccc3c(c2)OCO3)CC1 | -47 | -9 | -6 | 0 | -1
SMILES | D2 PAM-1 | D2 ag-1 | D2 antag | D2 ag-2 | D2 PAM-2
CCOC(=O)N1CCc2c(sc(NC(=O)C3=COCCO3)c2C(N)=O)C1 | 25 | -2 | . | . | 4
CCCSc1nnc(Sc2nnnn2-c2ccccc2)s1 | -12 | -2 | 44* | -2 | 2
CN(C)S(=O)(=O)c1cccc(C(=O)NCCNC(=O)c2cccc(S(=O)(=O)N(C)C)c2)c1 | -8 | -5 | -5 | -1 | 17
COc1ccc(/C=N/NC(=O)COc2cccc3ccccc23)c(C(=O)O)c1OC | 2 | 0 | -21 | 0 | 40*
O=C(Oc1ccccc1N1CCOCC1)c1sccc1Br | -7 | 3 | -9 | -3 | 8
Cc1cc(S(=O)(=O)Nc2ccc3c(c2)n(C)c(=O)n3C)ccc1F | -1 | -4 | -5 | 0 | 106*
CNC(=O)Cc1nc2ccccc2n1CC(=O)Nc1cc(C)cc(C)c1 | -4 | -3 | 14 | 0 | 3
O=C(NCCN1CCOCC1)c1cn(CCc2ccccc2)nn1 | 17 | -1 | -5 | 0 | 1
CC1CCN(C(=O)COC(=O)c2n[nH]c(=O)c3ccccc23)CC1 | -5 | -2 | 8 | 0 | -14
Cn1c(SCc2ccc(F)cc2)nnc1-c1cnccn1 | -6 | -1 | -4 | -1 | -1
O=C(NC1CCN(Cc2ccccc2)CC1)C(NS(=O)(=O)c1cccc2nsnc12)c1ccccc1 (centres undefined) | -11 | 0 | 35* | -1 | -18
COc1cccc(C(=O)C2CCCN(Cc3cccc(-n4cccn4)c3)C2)c1 (centres undefined) | -10 | -3 | 32* | -1 | -23
Cc1nc(NC(=O)c2cc(-n3cnnc3)ccc2Cl)ccc1Br | 3 | -2 | 30* | 1 | 13
CCN1CCN(CCC(=O)Nc2ccccc2OC)CC1 | -16 | -2 | -5 | -1 | 1
CN(Cc1nc(-c2ccccc2)no1)C(=O)c1ccc2c(c1)OCO2 | -15 | 4 | -14 | 0 | -13
CC(=O)NC1CCN(C(=O)N2CCCC2)CC1 | 19 | -2 | -18 | 0 | 0
N/C(=N\OC(=O)c1ccc(Br)cc1)c1ccccc1 | 13 | 6 | -6 | 0 | 2
CSc1ccc(CCNS(=O)(=O)c2ccc3c(c2)C(C)(C)C(=O)N3C)cc1 | -8 | 0 | -4 | -1 | 3
C#Cc1ccc(CN2CCN(CCCc3ccccc3)C(CCO)C2)cc1 (centres undefined) | -26 | 1 | 75* | 0 | -19
COc1ccc(NC(=O)Cn2c(=O)n(CC3CCCO3)c(=O)c3cc(OC)c(OC)cc32)cc1OC (centres undefined) | -4 | -3 | 8 | 0 | -7
Nc1nnc(SCC(=O)Nc2cc(C(F)(F)F)ccc2N2CCOCC2)s1 | -9 | -2 | 87* | 0 | 2
CCOC(=O)N1CCC(NC(=O)CCc2c(C)nc3nc(C)nn3c2C)CC1 | 1 | -2 | -9 | 0 | 29
Cc1ncc(CO)c(/C=N/NC(=S)Nc2ccc(C(C)C)cc2)c1O | -23 | -1 | -21 | 1 | 4
CCCn1cnc2c(N)c(C)c(C)cc21 | -5 | -1 | 32* | 1 | 8
